Only some compounds are listed: those with a hit (about 10% of all), similar ones and a draw of the others.
JMJD2A Tudor = inhibitors of human JMJD2A Tudor domain | O75164 | AlphaScreen JMJD2A-Tudor / H3K4me3 peptide binding | Potency, µM (doses to about 114 µM), inactives show at the top dose activity change, negative = inhibition, most hits filed as inhibitors | hit rate 4.4% among 390,000 | AID 504339; note: potency is the fitted concentration of half-maximal effect; % is set by controls: 0 for no effect and ±100 for the full control effect; nearly all actives have a fitted effect of over 50% in size
Target sequence (O75164 whole entry, looked up, the tested form may be a part): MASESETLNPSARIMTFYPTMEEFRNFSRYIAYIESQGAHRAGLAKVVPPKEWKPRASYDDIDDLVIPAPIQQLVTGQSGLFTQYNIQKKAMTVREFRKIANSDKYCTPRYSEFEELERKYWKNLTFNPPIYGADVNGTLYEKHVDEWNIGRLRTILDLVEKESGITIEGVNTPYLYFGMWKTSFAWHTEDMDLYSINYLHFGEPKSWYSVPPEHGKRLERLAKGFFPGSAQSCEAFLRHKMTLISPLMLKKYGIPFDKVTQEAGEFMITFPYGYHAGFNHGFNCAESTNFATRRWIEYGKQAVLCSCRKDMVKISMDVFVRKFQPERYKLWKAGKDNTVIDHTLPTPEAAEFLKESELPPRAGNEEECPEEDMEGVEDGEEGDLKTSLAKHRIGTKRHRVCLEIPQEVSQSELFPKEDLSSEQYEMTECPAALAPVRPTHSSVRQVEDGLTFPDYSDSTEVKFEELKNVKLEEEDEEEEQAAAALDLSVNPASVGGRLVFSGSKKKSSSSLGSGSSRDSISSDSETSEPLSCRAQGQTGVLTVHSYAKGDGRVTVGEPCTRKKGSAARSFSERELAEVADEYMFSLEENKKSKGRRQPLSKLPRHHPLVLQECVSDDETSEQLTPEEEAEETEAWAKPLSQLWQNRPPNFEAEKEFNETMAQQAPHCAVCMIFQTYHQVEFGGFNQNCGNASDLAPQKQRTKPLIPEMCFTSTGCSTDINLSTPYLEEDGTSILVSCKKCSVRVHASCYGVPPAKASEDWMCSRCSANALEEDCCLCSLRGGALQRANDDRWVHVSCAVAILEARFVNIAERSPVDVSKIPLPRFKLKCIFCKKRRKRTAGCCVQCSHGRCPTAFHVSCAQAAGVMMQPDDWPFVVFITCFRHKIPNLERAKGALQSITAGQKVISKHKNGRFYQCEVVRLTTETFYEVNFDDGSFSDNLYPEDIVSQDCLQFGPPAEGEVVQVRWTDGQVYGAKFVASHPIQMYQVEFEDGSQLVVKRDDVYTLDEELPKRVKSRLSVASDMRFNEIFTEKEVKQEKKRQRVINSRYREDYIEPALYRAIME
HP1b binding inh = HP1-beta chromodomain-methylated histone interaction inhibition | P83916 | AlphaScreen HP1-beta / biotin-H3K9me3 peptide binding | Potency, µM (highest dose often 114 µM), without a hit: at the top dose activity change, negative = inhibition, most hits filed as inhibitors | hit rate 0.56% among 390,000 | AID 540317; note: potency is the fitted concentration of half-maximal effect; nearly all actives have a fitted effect of over 70% in size
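HP1-beta protein (50 nM final) preincubated 30 min at room temperature with biotinylated H3(1-18)K9me3 peptide (50 nM) in PBS pH 7.4, 0.01% Tween-20, then compound added for 30 min. AlphaScreen streptavidin donor/nickel chelate acceptor beads (10 ug/mL final), 30 min dark, luminescence read.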
Six1-Eya2 blk = inhibitors of human Six1/Eya2 interaction; activity change, % (no concentration beside the values); hit rate 0.56% among 360,000; AID 651725; AlphaScreen GST-Six1/His-Eya2 binding, biochemical; active compounds read low; Q15475+O00167; in the data active = activity change below about -65%; inconclusive = mostly about -30% to -63%; note: % is set by controls: 0 for no effect and ±100 for the full control effect
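AlphaScreen with GST-Six1 and His-Eya2 (5X mix: 250 nM and 500 nM), glutathione donor and nickel acceptor beads; buffer 50 mM Tris pH 8.0, 300 mM NaCl, 1 mM TCEP; 1 h at 37 C in the dark.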
CtBP-E1A inh = CtBP/E1A binding inhibition. AID 651724. activity change, % (no concentration beside the values). AlphaScreen GST-E1A/His-CtBP binding, 1536-well; active compounds read low. hit rate 0.49% among 340,000; in the data active = activity change below about -65%; inconclusive = mostly about -30% to -63%; note: % is set by controls: 0 for no effect and ±100 for the full control effect
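In 5 uL wells, 23 nL compound meets equimolar GST-E1A and His-CtBP (5X stock 125 nM each) for 2 h, 37 °C. Beads (5X, 50 ug/mL) then 1 h, 37 °C, dark.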
G9a inh = blocks human histone lysine methyltransferase G9a | hit rate 8.8% among 350,000 | Q96KQ7 | Potency, µM (titrated, usually from 102 µM), without a hit: at the top dose activity, negative = inhibition, usual class: inhibitors | G9a H3K9 monomethylation, AlphaScreen, 2 h; note: potency is the fitted concentration of half-maximal effect; % is set by controls: 0 for no effect and ±100 for the full control effect; nearly all actives have a fitted effect of over 75% in size
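Chemiluminescent proximity detection of H3K9 monomethylation, read after 10 min bead incubation in the dark. Reaction: 20 nM G9a, 500 nM biotin-H3K9 peptide, 20 uM SAM cofactor, 2 h, room temperature, following 15 min enzyme-compound preincubation.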
BAZ2B block = BAZ2B (human) inhibition. Q9UIF8. AlphaScreen BAZ2B-H3K14Ac peptide displacement. Potency, µM (highest dose often 114 µM), for inactives: at the highest dose activity change, negative = inhibition, usual class: inhibitors. hit rate 4.4% among 360,000; note: potency is the fitted concentration of half-maximal effect; % is set by controls: 0 for no effect and ±100 for the full control effect; nearly all actives have a fitted effect of over 60% in size
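AlphaScreen displacement: compounds (up to 110uM) incubated 30 min at room temperature with a preformed 50 nM BAZ2B/50 nM biotinylated H3K14Ac peptide complex in PBS pH 7.4 with Tween-20. Donor and acceptor beads at 10 ug/mL final added, 20 min light-protected before reading.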
* hit, by the source's call; ? = inconclusive; / = no result shown; ! = a repeat was not active; [ ] = remark or other dose. Unless noted, calls come from the whole dose curve; as a rule, active = well fitted inhibition curve with a large enough effect; inconclusive = small, poorly fitted or top-dose-only effect; inactive = no such curve, though single readings can be large or run the other way.

SMILES | JMJD2A Tudor | HP1b binding inh | Six1-Eya2 blk | CtBP-E1A inh | G9a inh | BAZ2B block
CSc1cccc(N2CC(C(=O)N(CC(C)C)c3c(N)n(Cc4ccccc4)c(=O)[nH]c3=O)CC2=O)c1 (stereo unspecified) | -29.0% | 25.8% | -1.0 | 4.8 | 39.8µM* | ?
COc1cc(/C=C2\Oc3cc(O)ccc3C2=O)ccc1O | 4.8% | 47.8% | -3.7 | -2.3 | 22.8%[12.7 µM] | -0.9%
Cc1ccc(C(=O)C[n+]2ccccc2)cc1 | -7.0% | 19.7% | 0.3 | 6.5 | 14.1µM* | 2.6%
Cc1cc(Cl)ccc1NC(=O)CS(=O)(=O)c1cccc2nsnc12 | ? | 10.3%[57 µM] | / | / | 7.8%[59 µM] | -5.6%
Cc1ccc(C)c(NC(=O)CC2NCCNC2=O)c1 (stereo unspecified) | -17.9% | 6.2% | / | / | -1.1%[59 µM] | -16.3%
COC(=O)c1cc(NS(=O)(=O)c2cc(Br)cc3c2N(C(C)=O)CC3)cc(C(=O)OC)c1 | 4.5% | 36.6% | / | / | -14.0%[59 µM] | 70.8µM*
CCCc1cc(=O)oc2c(CN3CCOCC3)c(O)ccc12 | -8.2% | 12.1% | 5.1 | -0.3 | 21.3%[59 µM] | 2.3%[57.1 µM]
CN1CCN(C(c2ccccc2)c2ccc(Cl)cc2)CC1 (stereo unspecified) | -21.6% | 4.9% | -10.3 | -29.2 | -45.3%[59 µM] | 0.6%
CC1CN(C(=O)CCNC(=O)c2ccccc2Cl)CC(C)O1 (stereo unspecified) | -6.2% | 27.3% | -0.2 | -9.9 | / | -5.3%
Nc1c(Cl)cc(C2=NCCn3c2c2ccccc2[n+]3[O-])cc1Cl | 3.55µM* | 44.8% | -13.7 | / | ? | ?
CCn1c(SC(=O)NC2CCCCC2)nnc1-c1cccs1 | 4.47µM* | 22.4µM* | -0.3 | 3.8 | ? | 4.2%
COc1ccccc1NC(=O)CCC(=O)c1ccc(-c2ccccc2)cc1 | 25.1µM* | -10.3% | 1.7 | 12.2 | -9.6%[59 µM] | 5.4%
COc1ccc2c(c1)CCC1C2=NN(/C(C)=C\C(C)=O)C1c1ccc(F)cc1 (stereo unspecified) | 14.1µM* | -19.7% | -1.9 | / | 15.8µM* | 13.0%
Cc1cc(OCC(=O)Nc2ccc(C(=O)OC3CCCCC3)cc2)cc(C)c1Cl | -5.6% | 26.4% | / | / | 15.4%[59 µM] | 5.2%
CN(C)c1ccc(CNC(=O)c2sc3ncccc3c2-n2cccc2)cc1 | 28.2µM* | ? | / | / | 22.4µM* | 17.8µM*
Cc1ccc2oc(C(=O)Nc3ccc(S(=O)(=O)Nc4nc(C)cc(C)n4)cc3)cc(=O)c2c1 | -20.5% | 20.6% | / | / | ? | -14.8%
C/C(=N/NC(=O)c1ccc(Br)s1)c1ccncc1 | -12.4% | 31.6% | -6.7 | -10.3 | 70.8µM* | -20.0%
CCC(C)Sc1cc(-c2nc3ccc(C)cn3c2NCc2ccccc2)ccc1OC (stereo unspecified) | 56.2µM* | ? | -22.9 | / | / | /
CCOC(=O)c1ccc(S(=O)(=O)NCC(c2ccc(N(C)C)cc2)c2c[nH]c3ccccc23)cc1 (stereo unspecified) | 11.2µM* | 31.6µM* | ? | 2.3 | ? | 10µM*
COc1ccc(NC(=O)C(NC(=O)/C=C\c2ccc3c(c2)OCO3)c2ccc(C)cc2)cc1 (stereo unspecified) | -17.1% | -2.4% | / | / | -25.7%[59 µM] | -1.6%
COCCCNC(=O)C1CCCN(S(C)(=O)=O)C1 (stereo unspecified) | -1.3% | 25.4% | 7.8 | 13.1 | 70.8µM* | -12.0%
Cc1ccc(NC(=O)Cn2nnc(C(=O)NCCc3ccccc3)c2N)c(C)c1 | 11.2µM* | 13.3% | 5.3 | -12.0 | -12.5%[59 µM] | ?
CCn1c2ccccc2c2cc(CN3CCN(Cc4ccc(OC)c(OC)c4)CC3)ccc21 | 4.47µM* | ? | / | / | ? | 44.7µM*
O=c1c(O[C@@H]2O[C@H](CO)[C@@H](O)[C@H](O)[C@H]2O)c(-c2ccc(O)c(O)c2)oc2cc(O)cc(O)c12 | / | / | / | / | 8.91µM* | -28.4%
CCCc1ccc(C(=O)NNc2cccc(C)c2)cc1 | -17.6% | 4.1% | 2.1 | -1.8 | / | ?
SMILES | JMJD2A Tudor | HP1b binding inh | Six1-Eya2 blk | CtBP-E1A inh | G9a inh | BAZ2B block
CCOc1ccccc1NC(=O)Cn1nc(N2CCN(c3ccccc3)CC2)ccc1=O | -26.0% | -2.8% | / | / | -31.9%[59 µM] | -27.4%
Oc1ccc(N=C/C=C/c2cccc(Br)c2)cc1-c1nc2ccccc2s1 | ? | -15.4% | -19.3 | -23.7 | 7.94µM* | ?
CCOC(=O)c1c(NC(=O)COc2ccccc2)sc(C(C)=O)c1C | -0.6% | ? | / | / | 12.6µM* | 4.9%
COc1cc2c(cc1OC)C(C)N(C(=O)c1cc3n(n1)C(C(F)(F)F)CC(c1ccco1)N3)CC2 (stereo unspecified) | ? | -13.7% | -21.8 | -4.3 | 17.8µM* | ?
O=C1CN(C(=O)NCC(=O)N2CCCC2)c2ccccc2N1 | 1.0% | 52.1% | -1.9 | / | 8.2%[0.501 µM] | 1.3%
CC(=O)C1=C(C)NC(SCC(=O)c2ccccc2)=C(C#N)C1CC(C)C (stereo unspecified) | 56.2µM* | 43.9% | -6.1 | -2.1 | ? | ?
COc1ccccc1C(C)N(C)Cc1nc(COc2ccccc2)no1 (stereo unspecified) | 17.0% | 55.6% | -2.6 | 7.4 | 24.3% | 33.3%
COc1ccccc1C(CCN(Cc1cccs1)C(C)=O)c1ccco1 (stereo unspecified) | -28.1% | 8.0% | -5.5 | -2.1 | 44.7µM* | 79.4µM*
COc1ccccc1N1CCN(C(=O)c2sc3nc(-c4ccc(F)cc4)cn3c2C)CC1 | -31.9% | 6.0% | -2.1 | -20.7 | 28.2µM* | ?
Cc1ccc(S(=O)(=O)OCC(=O)Nc2ccc(C(=O)O)c(O)c2)cc1 | 20µM* | -9.6% | -14.8 | 3.9 | / | /
O=C(NCCOc1ccc(F)cc1)C1CCC(=O)N(CCCN2CCOCC2)C1 (stereo unspecified) | -17.1% | 52.3% | 2.3 | 5.3 | 13.6% | -0.7%
CC1(C)C=C2C(=NN(c3ccccc3)C(N)=C2C#N)CO1 | -30.1% | 38.6% | -14.2 | -11.7 | 6.31µM* | -38.1%
O=C(Nc1ccc2nc(-c3ccco3)[nH]c2c1)c1ccco1 | -25.7% | 37.0% | ? | -25.4 | 70.8µM* | ?
Cc1cc(SCC(=O)NCc2ccccc2Cl)nc(=O)[nH]1 | -0.3% | 28.5% | / | / | -15.2%[59 µM] | -0.7%
CCC(C)NC(=O)c1ccccc1NC(=O)CN1C(=O)c2cccc3cccc1c23 (stereo unspecified) | 22.3% | 65.6% | / | / | 25.7%[59 µM] | 5.5%
COCCCN1C(=O)c2[nH]nc(-c3cc(C)cc(C)c3O)c2C1c1ccc(O)c(OC)c1 (stereo unspecified) | -35.1% | -3.5% | -2.4 | -3.4 | 44.7µM* | -10.0%
COC(=O)C(C)(N)Cc1ccc(O)cc1 (stereo unspecified) | -19.4% | 21.2% | 2.2 | 0.4 | 25.1µM*! | 9.6%
O=C(Cc1ccccc1)NN1C(=O)/C(=C/c2ccc(C(=O)O)cc2)SC1=S | -16.9%[11.4 µM] | 30.8% | -13.2 | -20.9 | / | -16.2%
Cc1nc2nc(SCC(=O)NCCCN3CCCCCC3)nn2c(C)c1Cc1ccccc1Cl | ? | 17.1% | -5.5 | -12.3 | 79.4µM* | -28.5%
CCCN1C(C(=O)c2ccccc2)=C(OC(=O)COc2ccccc2)c2ccccc2S1(=O)=O | ? | -13.1% | / | / | 8.91µM* | -25.9%
COc1cccc(-c2cc(=O)c3ccccc3o2)c1N | / | / | / | / | 50.1%[12.7 µM] | /
CCOC(=O)Cc1nnc(NC(=O)C(CC)Sc2nc(C)cc(=O)[nH]2)s1 (stereo unspecified) | ? | -17.7% | -11.9 | -13.8 | 70.8µM* | 3.4%

Source: PubChem BioAssay
